Laboratory results published in ChEMBL document CHEMBL3988442, “University of Dundee, Small-Polar-MMV Screening Library” (2021).
About 1,000 (1.4%) of roughly 69,000 compounds showed an effect of 50% or more. Shown is part of a subset that was picked to be rich in strong results.

Tested on: Leishmania donovani
Experiment: Leishmania intramacrophage assay
Format: functional, organism-based
Parameters: scale not given: in the data most compounds retested in dose-response had high values

SMILES: COCC1CCN(S(=O)(=O)N2C[C@H](c3ccccc3)[C@@H](N)C2)CC1
- Percent Effect (30.3 µM, […]): 12.44%

SMILES: Cc1occc1C(=O)N1C[C@@H](C(=O)N2CCCCO2)C[C@H]2OCC[C@H]21
- Percent Effect (30.3 µM, […]): 22.98%

SMILES: CN(CC(=O)Nc1cc(-c2cc(Cl)cc(Cl)c2)[nH]n1)S(C)(=O)=O
- Percent Effect (30.3 µM, […]): 5.087%

SMILES: CN(CC(=O)Nc1cc(C(C)(C)C)n[nH]1)S(C)(=O)=O
- Percent Effect (30.3 µM, […]): -19.26%

SMILES: CN(CC(=O)Nc1cc(CC2CCCCC2)n[nH]1)S(C)(=O)=O
- Percent Effect (30.3 µM, […]): 66.78%

SMILES: Cc1nc(CN2CCCC2c2c(C)nn(C)c2Cl)no1 (configuration not stated)
- Percent Effect (30 µM, 30.03 µM): 17.3%

SMILES: CN(C)Cc1cc(C2CCCCN2S(=O)(=O)Cc2ccccc2)nn1C.Cl (configuration not stated)
- Percent Effect (30.3 µM, […]): -6.731%

SMILES: CNC(=O)NC(C)c1c(F)cccc1Cl (configuration not stated)
- Percent Effect (30.3 µM, […]): -84.02%

SMILES: CC(C)NC(=O)CNC(C)c1c(F)cccc1Cl (configuration not stated)
- Percent Effect (30.3 µM, […]): -24.44%

SMILES: CC(NCC(N)=O)c1c(F)cccc1Cl (configuration not stated)
- Percent Effect (30.3 µM, […]): 61.56%

SMILES: Cn1c(-c2ccccc2Cl)nc2cc(C(=O)NCC3(CO)CC3)cnc21
- Percent Effect (30.3 µM, […]): 6.788%

SMILES: O=c1n(CCNCc2cccc3ccccc23)nc2ccccn12
- Percent Effect (30.3 µM, […]): 37.73%

SMILES: CCC(O)c1nc2c([nH]1)CC(C)(C)CNC2=O (configuration not stated)
- Percent Effect (30.3 µM, […]): 4.98%

SMILES: Cn1ncc2c1C(COCC1CC1)CN(Cc1ccoc1)C2 (configuration not stated)
- Percent Effect (30 µM, 30.03 µM): 18.09%

SMILES: O=C(NCCc1ccccc1)NCCN1CCC(c2cccs2)CC1
- Percent Effect (30.3 µM, […]): 51.71%

SMILES: O=C(NCCN1CCC(c2cccs2)CC1)Nc1cccs1
- Percent Effect (30 µM, 30.03 µM): 29.53%

SMILES: CC(=O)NCCN1CCC(c2cccs2)CC1
- Percent Effect (30 µM, 30.03 µM): 14.89%

SMILES: COCC(=O)NC1CC2(CCN(Cc3ccco3)CC2)c2ccccc21.O=C(O)C(F)(F)F (configuration not stated)
- Percent Effect (30 µM, 30.03 µM): -18.66%

SMILES: CCOCC1CCN(C(=O)Nc2ccc(-c3csnn3)cc2)C1 (configuration not stated)
- Percent Effect (30.3 µM, […]): -4.056%

SMILES: CCCC(=O)NC1CCN(c2ccccc2S(=O)(=O)CC)CC1
- Percent Effect (30 µM): -8.378%

SMILES: Cc1ccc(C2(CN3CCN(c4ncccn4)CC3)CCNCC2)nc1
- Percent Effect (30.3 µM, […]): -2.357%

SMILES: Cc1ccc(NCC2(O)CCNCC2)cc1C
- Percent Effect (30.3 µM, […]): -19.76%

SMILES: CCOc1ccccc1N1CCN(CC2(O)CCCNC2)CC1 (configuration not stated)
- Percent Effect (30.3 µM, […]): 12.99%

SMILES: CSCC(=O)N1CCCN(c2ccccc2C)CC1
- Percent Effect (30 µM, 30.03 µM): 12.81%

SMILES: Cc1ccc(C)c(N2CCN(CC3(O)CCNC3)CC2)c1 (configuration not stated)
- Percent Effect (30.3 µM, […]): 98.99%

SMILES: Cc1ccccc1N1CCCN(CC2(O)CCCNC2)CC1 (configuration not stated)
- Percent Effect (30.3 µM, […]): 97.82%

SMILES: OC(CNCCc1nnc2ccccn12)c1ccc2c(c1)OCO2 (configuration not stated)
- Percent Effect (30.3 µM, […]): 14.08%

SMILES: CCn1c(CN2CCCC2)nnc1C1CCN(Cc2ccc(C)o2)CC1
- Percent Effect (30 µM, 30.03 µM): 43.06%

SMILES: CC[C@@]1(O)CCN(C(=O)CCSCc2ccc(F)cc2)C[C@H]1O
- Percent Effect (30.3 µM, […]): -8.433%

SMILES: CCc1cnc(CN(C)C2CCN(CC3CCC3)C2)o1 (configuration not stated)
- Percent Effect (30.3 µM, […]): 50.08%

SMILES: CCc1cnc(CN(C)C2CCN(CC3CCN(C(C)=O)CC3)C2)o1 (configuration not stated)
- Percent Effect (30.3 µM, […]): 21.9%

SMILES: CCc1cnc(CN(C)C2CCN(CC3CCOCC3)C2)o1 (configuration not stated)
- Percent Effect (30.3 µM, […]): 46.35%

SMILES: CC1(C)CN(Cc2csc(CS(C)(=O)=O)n2)Cc2ccccc21
- Percent Effect (30.3 µM, […]): -3.043%

SMILES: Cc1cccc(N2CCN(CCNC(=O)c3ccnn3C)CC2)c1
- Percent Effect (30 µM, 30.03 µM): 32.04%

SMILES: Fc1ccc(C(CNc2ccncn2)N2CCCCC2)cc1 (configuration not stated)
- Percent Effect (30.3 µM, […]): 33.33%

SMILES: Fc1ccccc1C(CNc1ccncn1)N1CCCC1 (configuration not stated)
- Percent Effect (30.3 µM, […]): 13.69%

SMILES: Fc1ccc(C(CNc2ccncn2)N2CCCC2)cc1 (configuration not stated)
- Percent Effect (30.3 µM, […]): 64.07%

SMILES: O=C(CCN1CCCCO1)NCc1cn2c(n1)SCC2
- Percent Effect (30.3 µM, […]): -7.597%

SMILES: CC(CNC(=O)c1cnc[nH]1)Oc1ccc(Cl)cc1 (configuration not stated)
- Percent Effect (30.3 µM, […]): -8.982%

SMILES: CS(=O)(=O)Cc1nc(CNc2ccc(F)c(F)c2)cs1
- Percent Effect (30.3 µM, […]): -2.721%

SMILES: Cc1cc(C)n(CCCn2cncc2-c2ccc3c(c2)CC(C)N3C)n1.Cl (configuration not stated)
- Percent Effect (30.3 µM, […]): 2.187%

SMILES: Cc1noc(Cl)c1CC(=O)NCCOc1ccc(F)cc1F
- Percent Effect (30.3 µM, […]): 8.93%

SMILES: Cc1nonc1OCCNC(=O)COc1ccc(Cl)cc1Cl
- Percent Effect (30.3 µM, […]): 19.12%

SMILES: Cc1nonc1OCCNC(=O)COc1ccc(F)cc1F
- Percent Effect (30.3 µM, […]): 56.45%

SMILES: O=C(c1ccc(COc2ccc(Cl)cc2)o1)N1N=CCC1(O)C(F)(F)F (configuration not stated)
- Percent Effect (30.3 µM, […]): -74.85%

SMILES: CCSCCC(C)N(C)C(=O)c1ccc(C)o1 (configuration not stated)
- Percent Effect (30.3 µM, […]): 26.69%

SMILES: Cn1ccnc1CN1CCc2c(COCC3CC3)nn(C)c2C1
- Percent Effect (30.3 µM, […]): 17.02%

SMILES: Cc1cc(CN2CC[C@@H]3[C@@H](CCC(=O)N3CCc3c[nH]cn3)C2)oc1C
- Percent Effect (30.3 µM, […]): 21.24%

SMILES: O=C(c1nnn(-c2ccccc2Cl)c1-c1ccccn1)N1CCSCC1
- Percent Effect (30.3 µM, […]): 1.038%

SMILES: CCC(=O)NCC(=O)NC(C)c1sc(-c2ccccc2F)nc1C (configuration not stated)
- Percent Effect (30.3 µM, […]): 52.49%

SMILES: CC(=O)NCCC(=O)NC(C)c1sc(-c2ccccc2F)nc1C (configuration not stated)
- Percent Effect (30.3 µM, […]): -1.241%

SMILES: COCC(=O)NC(C)c1sc(-c2ccccc2F)nc1C (configuration not stated)
- Percent Effect (30.3 µM, […]): 18.86%

SMILES: CC(CNC(=O)Nc1cn[nH]c1)N1CCCC1 (configuration not stated)
- Percent Effect (30 µM): 4.879%

SMILES: CC(=O)N(C)c1nc(CN2CCN(Cc3nccn3C)CC2)cs1
- Percent Effect (30.3 µM, […]): 5.012%

SMILES: CN1CCCC2(CCN(S(=O)(=O)c3c(Cl)nc4sccn34)C2)C1=O (configuration not stated)
- Percent Effect (30.3 µM, […]): 41%

SMILES: O=S(=O)(c1c(Cl)nc2sccn12)N1CCCC2(CCNC2)C1 (configuration not stated)
- Percent Effect (30.3 µM, […]): 49.51%

SMILES: O=S(=O)(c1c(Cl)nc2sccn12)N1CCC2(CCNCC2)C1
- Percent Effect (30.3 µM, […]): 51.47%

SMILES: CSCCc1n[nH]c2c1CN(S(=O)(=O)c1c(C)nn(C)c1C)CC2
- Percent Effect (30.3 µM, […]): -0.401%

SMILES: CCCSc1ccccc1NC(=O)N1CCN(C(=O)c2ccc[nH]2)CC1
- Percent Effect (30.3 µM, […]): 22.55%

SMILES: c1ccc(-c2nc3c(c(NCc4nnc5n4CCC5)n2)CCNC3)cc1
- Percent Effect (30.3 µM, […]): 11%

SMILES: c1ccc(-c2nc3c(c(NCc4n[nH]c5c4CCC5)n2)CCNC3)cc1
- Percent Effect (30.3 µM, […]): 100.2%

SMILES: c1coc(-c2nc3c(c(NCc4n[nH]c5c4CCC5)n2)CCNCC3)c1
- Percent Effect (30.3 µM, […]): 1.11%

SMILES: Cc1ncsc1CN1CC(C)(C2CC2)CC1=O (configuration not stated)
- Percent Effect (30.3 µM, […]): -1.864%

SMILES: CC(=O)N1CCC(C)(c2cc(C(=O)NCC(C)(C)C)nc(C)n2)CC1
- Percent Effect (30.3 µM, […]): -26.7%

SMILES: Cc1cc(NC2CCN(Cc3ccccn3)CC2)n2nc(C)c(C)c2n1
- Percent Effect (30.3 µM, […]): 27.06%

SMILES: Cc1[nH]c2ccc(CNC3CCN(Cc4ccccn4)CC3)cc2c1C
- Percent Effect (30.3 µM, […]): 65.08%

SMILES: Cc1n[nH]c2ncc(CNC3CCN(Cc4ccccn4)CC3)cc12.Cl
- Percent Effect (30.3 µM, […]): 23.69%
